A selection: hits, their analogues and other compounds. The true share with any hit is near 1.2%.
BRCA1 expr act: qHTS Assay to Identify Small Molecule Activators of BRCA1 Expression; MCF7-BRCA1-FFLuc reporter, luminescence, 48 h; response scale: scaled: vehicle 0%, 10 µM genistein 100%; Potency, µM (top dose mostly 46.1 µM), for the others: at the highest dose activation, actives largely listed as activators; hit rate 1.1% among 380,000; also: potency is read from the fitted curve at half-maximal effect; nearly all actives have a fitted effect of over 80% in size
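Luminescence from a BRCA1-driven firefly luciferase in MCF7 cells was the read-out, taken 15 min after substrate addition following 48 h compound exposure at 37 °C. Data were normalized to a 10 microM genistein control and DMSO vehicle.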
S-ASM inh: Inhibitors of Secretory Acid Sphingomyelinase (S-ASM): qHTS | Potency, µM (highest dose often 57.5 µM), for the others: top-dose activity change, negative = inhibition, actives largely listed as inhibitors | Sphingomyelin phosphodiesterase (Homo sapiens), P17405 | AID 504937, 2011 | hit rate 0.006% among 340,000 | placental ASM, HMU-PC fluorogenic substrate, 60 min; also: potency is read from the fitted curve at half-maximal effect
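Fluorogenic HMU-PC substrate (9 uM final) is turned over by placental ASM in 60 min at 37 C after a 10 min compound preincubation. Reaction ended by alkaline stop (pH 10), with fluorescence read at 386/447 nm.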
TSHR antagonist: Antagonists of the Thyroid Stimulating Hormone Receptor: HTS campaign; Thyrotropin receptor (Homo sapiens), P16473; AID 504810, 2011; hit rate 0.2% among 330,000; TSHR-expressing cells, TSH-stimulated cAMP HTRF, 2 h; active compounds read low; activity change, negative = inhibition, % at 11.5 µM;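 active = activity change below a set negative limit, meaning inhibition stronger than a set level, cut at about -70% in these data; inconclusive = activity change between two set negative limits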; also: % is scaled to controls: 0 for no effect and ±100 for the full control effect
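Inhibition of cAMP made by TSHR-expressing cells under TSH stimulation (4nM final, EC80; 2 h, 37 deg C) is quantified with a one-step lysis HTRF kit, anti-cAMP cryptate versus cAMP-d2.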
TSG101-PTAP inh: qHTS Assay for Iinhibitors of HIV-1 Budding by Blocking the Interaction of PTAP/TSG101 | Tumor susceptibility gene 101 protein (Homo sapiens), Q99816 | Fluorescence polarization, FITC-PTAP peptide / Tsg101 binding | Potency, µM (doses to about 115 µM), for inactives: top-dose activity change, negative = inhibition, hits mostly inhibitors | 340,000 tested, under 10 active; active = well fitted inhibition curve with a large enough effect in the main read-out, with a control signal flat, not every such curve was filed as active; inconclusive = small, poorly fitted or top-dose-only effect, or effect the other way, or a change in a side signal; inactive = no such curve, though single readings can be large or run the other way; also: potency is read from the fitted curve at half-maximal effect; % of control where 0% means no effect
Target sequence (Q99816 whole entry, looked up): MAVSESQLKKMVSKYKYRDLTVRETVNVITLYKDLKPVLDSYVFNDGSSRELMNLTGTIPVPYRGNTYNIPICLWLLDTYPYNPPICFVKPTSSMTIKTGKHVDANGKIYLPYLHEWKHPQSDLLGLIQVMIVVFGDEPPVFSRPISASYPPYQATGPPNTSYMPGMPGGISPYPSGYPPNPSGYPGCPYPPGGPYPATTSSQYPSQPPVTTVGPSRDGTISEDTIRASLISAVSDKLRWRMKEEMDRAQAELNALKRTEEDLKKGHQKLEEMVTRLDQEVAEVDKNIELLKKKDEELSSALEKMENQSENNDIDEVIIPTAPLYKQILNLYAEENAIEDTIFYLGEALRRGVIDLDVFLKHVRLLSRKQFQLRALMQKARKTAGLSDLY
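Fluorescence anisotropy tracks displacement of a FITC-tagged PTAP peptide (50 nM) from the Tsg101 binding domain (10 uM), following a 20 min room-temperature incubation at pH 7.5.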
Anesthetic bind: qHTS Assay for Identification of Novel General Anesthetics; Potency, µM (doses to about 77.5 µM), inactives show at the top dose activity change, negative = displacement, actives largely listed as inhibitors; hit rate 0.074% among 350,000; apoferritin/1-aminoanthracene competitive binding, fluorescence; Ferritin light chain (Equus caballus), P02791; also: potency is read from the fitted curve at half-maximal effect; % is scaled to controls: 0 for no effect and ±100 for the full control effect; nearly all actives have a fitted effect of over 20% in size
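Steps: apoferritin (10 uM) was premixed with half-saturated 1-AMA in PBS, compounds were pin-transferred, plates stood 10 min at room temperature, fluorescence was read at 380/535 nm, and curves were fitted with a Hill equation.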
Active calls of the source: *; i = inactive; ? = inconclusive; . = not tested or not shown; [ ] = another dose, or the depositor's remark. Unless noted, calls follow the shape of the dose curve; as a rule, active = well fitted curve in the direction sought with a large enough effect; inconclusive = small, poorly fitted or top-dose-only effect, or another doubt; inactive = no such curve, though single readings can be large; an effect the other way counts as inactive or inconclusive.

SMILES | BRCA1 expr act | S-ASM inh | TSHR antagonist | TSG101-PTAP inh | Anesthetic bind
O=C(Nc1ccc2nccnc2c1)c1cnccn1 | 11µM* | 0% | -6 | 1% | -6%
COc1ccc(C(=O)Nc2ccc(Nc3ccccc3)cc2)cc1[N+](=O)[O-] | -40% | -24% | -12 | -3% | ?
COc1cc2nc(N3CCCCC3)nc(NC3CCN(C)CC3)c2cc1OC | -51% | . | . | . | .
Cc1cc(/C=C(\C#N)C(=O)Nc2ccccc2)c(C)n1-c1cccnc1 | 5.6µM* | 50% | -17 | -1% | 0%
Cc1ccc(Nc2nc(CSc3nnc(-c4ccccc4)n3C)cs2)cc1 | 3.5µM* | -1% | -3 | -3% | ?
Cc1nn(-c2ccccc2)c(C)c1-c1ccccc1O | 22% | -3% | 6 | -5% | -10%
Oc1ccc(Br)cc1C1C=C(c2ccc3c(c2)OCO3)NC(c2ccc(Br)cc2)N1 (stereo not given) | 0% | . | . | . | .
COc1ccccc1-c1nn2c(-c3ccccc3Cl)nnc2s1 | . | . | 2 | . | -11%
COc1ccc(C(=O)Cc2cc3cccc(OC)c3oc2=O)cc1 | 16µM* | -10% | -8 | -1% | -9%
Cc1ccnc(SCC(=O)N2CCc3ccccc32)n1 | 10µM* | 1% | -3 | -3% | ?
O=C(Nc1ccc(O)cc1)c1ccc(NC(=O)c2cccs2)cc1 | 4µM* | -3% | 4 | 0% | 58%
O=C(Nc1ccc(C(=O)O)cc1)/C(=C\c1ccc2c(c1)OCO2)NC(=O)c1ccc(Br)o1 | -6% | -6% | -4 | 1% | -3%
NNc1ccc(Cl)c(C(=O)O)c1 | 11µM* | 3% | 0 | -5% | 3%
COc1ccc(/C=N\NC(=O)C2=NNC(=O)C2C)cc1 (stereo not given) | 2.8µM* | -2% | 2 | -4% | -7%
O=C1/C(=C/c2ccccc2)CCCc2ccccc21 | -6% | 2% | -8 | -1% | 0%
Oc1ccc(/C=N/NC(=S)Nc2cccnc2)cc1 | ? | 15% | 3 | -1% | -6%
O=c1c2c3c(sc2nc2n1N=C(c1cccs1)CS2)CCCC3 | 1.3µM* | 1% | -3 | -3% | -15%
Cc1ccccc1/C=C/C(=O)c1ccc([N+](=O)[O-])o1 | -39% | -5% | -80* | 0% | .
NC(=O)c1cccnc1Nc1ccccc1F | ? | 2% | 3 | -1% | -4%
O=C(Nc1ccccc1)N1CCC(c2ccccc2)C1 (stereo not given) | 3.2µM* | 0% | 5 | -2% | -13%
Cc1nn(C)c(=O)n1-c1ccc(Oc2ccccc2)cc1 | 1% | 2% | -5 | -1% | -2%
COC(=O)c1ccc(COC(=O)c2cccnc2Cl)cc1 | 13µM* | 0% | -9 | -2% | 1%
COc1ccc(/C=N/NC(=O)CC(=O)N/N=C/c2ccc(OC)cc2)cc1 | -3% | 1% | -8 | -3% | -6%
CCc1ccc(NC(=O)c2ccc3nc(N)sc3c2)cc1 | 11µM* | -12% | -2 | -2% | ?
O=C(Nc1ccc(Cl)cc1)Nc1ccc(Cl)c(Cl)c1 | -16% | -13% | -74* | -1% | .
C=CCN1N=C(/C=C/c2ccc(OC)cc2)CCC1=O | ? | 2% | 1 | 5% | 1%
COc1ccc(/C=N/Nc2nc(N3CCCC3)nc(N3CCCC3)n2)cc1O | 0% | 55% | 3 | 0% | -15%
O=C(O)c1ccccc1C(=O)Nc1ccc(-n2ccc(C(F)(F)F)n2)cc1 | -4% | 4% | -3 | -5% | ?
CC(=O)c1ccc(OCc2cc(C(=O)N(C)C3CCOC3)no2)cc1 (stereo not given) | 13µM* | -4% | 26 | -6% | -1%
COc1cc2cncnc2cc1OCCCCC(N)=O | 12% | . | . | . | .

High-throughput results: PubChem BioAssay, National Center for Advancing Translational Sciences (NCATS)
